Screens: PubChem BioAssay, National Center for Advancing Translational Sciences (NCATS)
TDP1 cell noCPT – qHTS for Inhibitors of human tyrosyl-DNA phosphodiesterase 1 (TDP1): qHTS in cells in absence of CPT. DT40 Tdp1-/- hTDP1 cells, no CPT, ATP luminescence, 48 h. Potency, µM (highest dose often 46.2 µM), for inactives: at the top dose activity change, negative = growth inhibition, hits mostly inhibitors. AID 686978, 2013. 420,000 tested, 15% active; note: potency is the fitted concentration of half-maximal effect; % is set by controls: 0 for no effect and ±100 for the full control effect; nearly all actives have a fitted effect of over 55% in size
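No-CPT arm: Tdp1-/-;hTDP1 DT40 cells (400/well) plus compounds, incubated ≥48 hr at 37 °C. Readout CellTiter-Glo luminescence.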
IL-1B inflam inh – blocks inflammasome-driven IL-1 beta release | THP-1 LPS/ATP IL-1B secretion, AlphaLISA, 16 h; active compounds read low | 360,000 tested, 4.7% active | activity change, % at 57.5 µM; in the data active = activity change below about -50%; inconclusive = mostly about -30% to -49%; note: % is set by controls: 0 for no effect and ±100 for the full control effect
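THP-1 cells pretreated 1 hr with compounds (up to 57.5 uM final), then stimulated with LPS (250 ng/mL final) plus ATP (1.25 mM final); secreted IL-1B measured by AlphaLISA after 16 hr, decreased signal indicating inhibition.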
HepG2 tox-1 – HepG2 cytotoxicity, counter-screen for TGF-b inhibitors. HepG2 CAGA-GFP viability, ATP luminescence, 18 h. Potency, µM (highest dose often 46.1 µM), inactives show at the top dose activity change, negative = cytotoxicity, usual class: cytotoxic. 410,000 tested, 0.76% active; note: potency is the fitted concentration of half-maximal effect
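HepG2 CAGA-GFP cells (1000/well, DMEM with 1% FBS) received compound, then TGF-beta at 500 pg/mL final, and were incubated 18 hours at 37 degrees C. Viability was read by CellTiter-Glo luminescence. Media-only wells were set as complete cell-killing and DMSO as no toxicity.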
DT40 TDP1 CPT – DT40-hTDP1 cell growth loss with CPT. Potency, µM (series often up to 46.2 µM), without a hit: top-dose activity change, negative = growth inhibition, usual class: inhibitors. 420,000 tested, 12% active. chicken DT40 Tdp1-/-;hTDP1 cells + 20 nM CPT, ATP luminescence, 48 h. AID 686979; note: potency is the fitted concentration of half-maximal effect; % is set by controls: 0 for no effect and ±100 for the full control effect; nearly all actives have a fitted effect of over 55% in size
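Chicken DT40 Tdp1-/- cells stably complemented with human TDP1 were seeded at 400 cells/well in medium containing 20 nM camptothecin, exposed to pin-transferred compounds, and grown at 37 °C for at least 48 hr. Viability was read as ATP luminescence.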
TDP1 inh – inhibitors of human tyrosyl-DNA phosphodiesterase TDP1. recombinant TDP1, AlphaScreen DNA substrate cleavage. Q9NUW8. Potency, µM (top dose mostly 130 µM), inactives show at the top dose activity change, negative = inhibition, usual class: inhibitors. 350,000 tested, 0.28% active; note: potency is the fitted concentration of half-maximal effect; % is set by controls: 0 for no effect and ±100 for the full control effect; nearly all actives have a fitted effect of over 40% in size
Target sequence (Q9NUW8 whole entry, looked up): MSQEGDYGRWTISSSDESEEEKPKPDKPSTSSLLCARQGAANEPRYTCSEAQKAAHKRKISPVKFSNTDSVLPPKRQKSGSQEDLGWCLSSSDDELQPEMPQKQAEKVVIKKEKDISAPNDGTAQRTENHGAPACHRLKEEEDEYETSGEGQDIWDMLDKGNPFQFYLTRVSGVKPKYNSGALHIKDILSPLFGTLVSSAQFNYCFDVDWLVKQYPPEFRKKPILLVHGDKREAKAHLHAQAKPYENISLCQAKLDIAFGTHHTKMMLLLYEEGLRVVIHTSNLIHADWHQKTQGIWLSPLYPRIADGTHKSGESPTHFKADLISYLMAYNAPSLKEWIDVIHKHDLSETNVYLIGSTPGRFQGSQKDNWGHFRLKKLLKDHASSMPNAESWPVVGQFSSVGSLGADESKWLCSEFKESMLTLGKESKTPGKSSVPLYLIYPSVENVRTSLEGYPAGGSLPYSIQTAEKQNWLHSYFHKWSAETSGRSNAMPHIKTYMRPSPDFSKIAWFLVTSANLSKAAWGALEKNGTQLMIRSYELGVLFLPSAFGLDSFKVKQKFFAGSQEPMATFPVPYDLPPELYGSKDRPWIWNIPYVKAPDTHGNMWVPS
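Compounds were preincubated with Tdp1 (1 nM final) for 15 min at room temperature before substrate (15 nM final) started a 5 min reaction; beads (10 ug/ml final) were then added for 10 min before AlphaScreen detection.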
TGFb inhibitor – TGF-b pathway inhibition. HepG2 CAGA-GFP TGF-b/SMAD3 reporter, GFP fluorescence, 18 h; TGF-beta stimulated, 500 pg/mL final. 410,000 tested, 1.2% active. Potency, µM (highest dose often 46.1 µM), for inactives: at the highest dose activity, negative = inhibition, hits mostly inhibitors; note: potency is the fitted concentration of half-maximal effect; % is set by controls: 0 for no effect and ±100 for the full control effect; nearly all actives have a fitted effect of over 65% in size
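TGF-beta reporter screen: HEPG2 CAGA-GFP, 1% FBS, 500 pg/mL TGF-beta final, 18 h; per-cell GFP summed per well; curves fitted and categorized by class.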
TGFb CAGA inh – confirmation of TGF-b signaling inhibitors in HepG2 reporter cells | shares compounds with TGFb inhibitor | HepG2 CAGA-GFP TGF-b reporter, GFP fluorescence, 18 h; cells stimulated with TGF-beta, 500 pg/mL | Potency, µM (series often up to 46.1 µM), for inactives: at the highest dose activity, negative = inhibition, usual class: inhibitors | 1,600 tested, 63% active; note: potency is the fitted concentration of half-maximal effect; % is set by controls: 0 for no effect and ±100 for the full control effect; nearly all actives have a fitted effect of over 65% in size
HepG2 tox-2 – HepG2 cytotoxicity, TGF-b inhibitor counterscreen. Potency, µM (doses to about 46.1 µM), inactives show top-dose activity, negative = cytotoxicity, usual class: inhibitors. shares compounds with TGFb inhibitor. 1,600 tested, 27% active. HepG2 CAGA-GFP viability, ATP luminescence, 18 h; cells stimulated with TGF-beta, 500 pg/mL; note: potency is the fitted concentration of half-maximal effect; % is set by controls: 0 for no effect and ±100 for the full control effect; nearly all actives have a fitted effect of over 70% in size
TGFb CCL64 inh – TGF-b inhibition, CCL64 orthogonal assay; shares compounds with TGFb inhibitor; CCL64 CAGA-GFP reporter, TGF-b stimulated, GFP fluorescence, 18 h; Potency, µM (doses to about 46.1 µM), for the others: at the top dose activity, negative = inhibition, hits mostly inhibitors; 1,600 tested, 41% active; note: potency is the fitted concentration of half-maximal effect; nearly all actives have a fitted effect of over 65% in size
TGFb COP inh – validation of TGF-b inhibitors in HepG2 COP promoter reporter | shares compounds with TGFb inhibitor | HepG2 COP-GFP TGF-b reporter, GFP fluorescence, 18 h; cells stimulated by added recombinant TGF-beta | Potency, µM (top dose mostly 46.1 µM), for inactives: at the highest dose activity, negative = inhibition, most hits filed as inhibitors | 1,600 tested, 3% active | AID 720537; note: potency is the fitted concentration of half-maximal effect; nearly all actives have a fitted effect of over 70% in size
An asterisk follows results filed as active; ? = inconclusive; / = not tested or not shown; [ ] = another dose, or the depositor's remark. Compounds with a hit are over-represented: about 18% of the library has one in this group of screens. Unless noted, calls come from the whole dose curve; as a rule, active = well fitted curve in the direction sought with a large enough effect; inconclusive = small, poorly fitted or top-dose-only effect, or another doubt; inactive = no such curve, though single readings can be large; an effect the other way counts as inactive or inconclusive.

SMILES | TDP1 cell noCPT | IL-1B inflam inh | HepG2 tox-1 | DT40 TDP1 CPT | TDP1 inh | TGFb inhibitor | TGFb CAGA inh | HepG2 tox-2 | TGFb CCL64 inh | TGFb COP inh
Cc1ccc(-n2c(/C=C/c3cccs3)nc3ccccc3c2=O)cc1C | ? | / | -19% | ? | 10% | / | / | / | / | /
O=c1[nH]c2ccccc2n1C1CCN(C(c2cccs2)c2nnnn2-c2ccc3c(c2)OCCO3)CC1 (stereo unspecified) | 2.3µM* | 18 | -6% | 2.9µM* | / | 11µM* | -83% | -24% | ? | 54%
O=C1NCN(c2ccccc2)C12CCN(C(c1ccccc1)c1nnnn1C1CCCC1)CC2 (stereo unspecified) | ? | ? | -2% | ? | / | 11µM* | ? | 2% | 21µM* | 3%
COc1cc2c(c(OC)c1OC)-c1ccc(O)cc1[C@@H](NC(C)=O)CC2 | 0.16µM* | 50 | 11% | 0.23µM* | -2% | ? | ? | 8% | 0.52µM* | ?
C#CC(C)(O)CC (stereo unspecified) | 22% | / | / | 19% | 4% | / | / | / | / | /
CC(C)CN1Cc2ccccc2-n2nncc2C1 | -20% | 34 | 2% | -14% | / | 7% | / | / | / | /
CC(=O)c1cn(Cc2ccc(C#N)cc2)c2ccccc12 | -12% | 30 | -23% | -10% | 5% | -26% | / | / | / | /
CCCCn1nnnc1C(c1cccc2ccccc12)N1CCC2(CC1)C(=O)NCN2c1ccccc1 (stereo unspecified) | ? | / | -5% | ? | / | 18µM* | 15µM* | ? | ? | 60%
CCNc1nc(Cl)nc(NCC)n1 | -5% | / | / | 8% | 7%[56.1 µM] | / | / | / | / | /
O=CN1CCCCC1C1CC[C@H]2CCCCN2C1 (stereo partly specified) | -10% | / | / | -1% | 12%[56.1 µM] | / | / | / | / | /
COc1ccc(C(c2nnnn2C2CCCCC2)N2CCC3(CC2)C(=O)NCN3c2ccccc2)cc1 (stereo unspecified) | ? | -18 | -44% | ? | / | ? | ? | -21% | 18µM* | -4%
